Screens: PubChem, several laboratories
Hits are enriched below; roughly 3.2% of the tested compounds scored in any of these assays.
GDH-TPI counter-1 = GDH-TPI coupled enzyme inhibition counter-screen; GDH-TPI coupled enzyme counterscreen, NADH absorbance; inhibition, % at 4.8 µM; actives 1.2% (n = 360,000); AID 588335; in the data active = inhibition above about 30%;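 also: 0% = DMSO wells and 100% = wells lacking the enzyme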
Mtb FBA inh = inhibits M. tuberculosis FBA enzyme. purified M. tuberculosis FBA, fluorescence read-out. inhibition, % at 1 µM. actives 2.3% (n = 360,000);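 also: 0% = vehicle and 100% = reference inhibitor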
PriA SSB inh = blocks PriA binding to SSB C-terminal tail; AlphaScreen SSBct-PriA binding, biotinylated peptide; inhibition, % at 33 µM; actives 0.6% (n = 430,000); in the data active = inhibition mostly above about 37%, no sharp cut-off; inactive = mostly below about 20%;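 also: plate controls were negative control peptide for no effect and reference peptide for full effect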
Rv3671c protease = inhibits the M. tuberculosis serine protease Rv3671c; P9WHR9; inhibition, % at 5.96 µM; actives 0.048% (n = 320,000); AID 2606; in the data active = inhibition above about 38%;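 also: extracellular domain of Rv3671c used as enzyme; 0% = enzyme with DMSO and 100% = no enzyme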
Mtb UGM inh = inhibitors of M. tuberculosis UDP-galactopyranose mutase; P9WIQ1; inhibition, % at 10 µM; actives 0.06% (n = 320,000); purified UGM, fluorescence polarization probe displacement; in the data active = inhibition above about 10%, passing the limit was not always enough
Target sequence (P9WIQ1 whole entry, looked up): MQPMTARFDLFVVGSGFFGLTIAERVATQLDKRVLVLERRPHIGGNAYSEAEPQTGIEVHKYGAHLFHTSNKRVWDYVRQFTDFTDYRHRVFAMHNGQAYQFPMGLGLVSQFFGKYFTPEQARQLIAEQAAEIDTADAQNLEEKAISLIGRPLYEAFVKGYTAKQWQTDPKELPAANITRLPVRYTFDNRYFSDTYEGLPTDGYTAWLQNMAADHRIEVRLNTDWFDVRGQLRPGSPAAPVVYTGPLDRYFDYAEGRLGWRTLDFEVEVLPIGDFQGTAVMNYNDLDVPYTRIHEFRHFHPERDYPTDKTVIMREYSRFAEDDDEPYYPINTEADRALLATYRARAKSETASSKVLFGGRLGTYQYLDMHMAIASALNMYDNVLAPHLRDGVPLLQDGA
Mtb betalactam = beta-lactam sensitization of Mtb H37Rv; AID 434955; inhibition, % at 25 µM; M. tuberculosis H37Rv growth with meropenem, percent inhibition; actives 0.27% (n = 330,000); call rule not given here;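 also: growth measured after seven days incubation then overnight dye step; 0% = bacteria only wells and 100% = bacteria with antibiotic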
Mtb FBA inh conf = Mtb FBA inhibition, confirmed; shares compounds with Mtb FBA inh; purified M. tuberculosis FBA, fluorescence read-out; AID 651616; actives 78% (n = 5,600); inhibition, % at 1 µM;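 also: 0% = vehicle wells and 100% = reference inhibitor wells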
GDH-TPI counter-2 = GDH-TPI inhibition counter-screen for FBA inhibitors. GDH-TPI coupled enzyme counterscreen, fluorescence. shares compounds with Mtb FBA inh. actives 81% (n = 5,600). inhibition, % at 1 µM; in the data active = inhibition above about 10%
Starred values were filed as active, the others as inactive; i = inactive; / = no result shown; + = active, no number. Rule as the data show it, unless noted: active = inhibition above about 27%; inactive = the rest.

SMILES | GDH-TPI counter-1 | Mtb FBA inh | PriA SSB inh | Rv3671c protease | Mtb UGM inh | Mtb betalactam | Mtb FBA inh conf | GDH-TPI counter-2
COCC(=O)Nc1ccc(Nc2ccc(C)nn2)cc1 | / | / | -16 | / | / | / | / | /
O=c1oc(Nc2cccc(Cl)c2)nc2ccccc12 | -6 | 48* | 5 | 25 | -1 | 5 | 34* | 18*
Cc1cc(NC(=O)c2cc(-c3ccc(C)s3)nc3ccccc23)no1 | 11 | 29* | -3 | -7 | 2 | -3 | + | 180*
CCCn1c(=N)c(C(=O)NCc2ccc3c(c2)OCO3)cc2c(=O)n3cccc(C)c3nc21 | 1 | 4 | 6 | -5 | -1 | 93 | / | /
Cc1ccc(-c2cc(-c3ccc(F)cc3)c(C#N)c(N)n2)o1 | 3 | 47* | 15 | -3 | 3 | 2 | + | 173*
O=C(Nc1cc(SCCO)cc([N+](=O)[O-])c1)c1ccco1 | 8 | -2 | -7 | -2 | 3 | -1 | / | /
CCOc1ccc2oc(C(=O)O)c(C)c2c1 | 2 | 18 | 1 | -1 | -1 | -3 | / | /
Cc1cc2oc(=O)cc(CN3CCC(C)CC3)c2cc1Cl | 0 | 1 | -25 | -22 | 2 | 29 | / | /
CC(C)(C)c1ccc(NC(=O)NCCN2CCC(O)CC2)cc1 | / | / | -3 | / | / | / | / | /
CC(C)CCN1C(=O)C(C)(C)COc2cc(NS(=O)(=O)CC(C)C)ccc21 | / | / | -13 | / | / | / | / | /
CCCn1nc2cc(C(=O)NCCc3ccc(C)cc3)ccc2c1OCC | 4 | 55* | -6 | -5 | -1 | -5 | 64* | 67*
Cc1c(Br)c(=O)oc2cc(OCC(=O)N3C[C@H]4C[C@@H](C3)c3cccc(=O)n3C4)ccc12 | 22 | 40* | / | 5 | 1 | -13 | 54* | 65*
COC(=O)c1cc(=O)n2c(-c3ccccc3)csc2n1 | 0 | -3 | -12 | -4 | 1 | -11 | / | /
Cc1coc2c(C)c3oc(=O)c(CC(=O)N[C@@H](CC(C)C)C(=O)O)c(C)c3cc12 | 7 | 13 | -5 | -6 | 1 | 1 | / | /
O=C(CCC(=O)N/N=C/c1ccco1)N/N=C/c1ccco1 | 4 | 29* | i | 3 | 1 | -7 | 76* | 64*
COCC(=O)Nc1nc2n(n1)C(c1ccccc1)CC(c1ccc(OC)cc1)N2 (stereo not drawn) | 6 | 54* | 2 | 5 | 1 | -14 | 50* | 31*
N#Cc1cc2c(=O)n3ccccc3nc2n(-c2ccc(Cl)cc2)c1=O | 2 | 49* | -11 | 1 | -1 | -2 | 10 | -5
CCOc1ccc(S(=O)(=O)NCC2CCN(c3ncccc3C#N)CC2)cc1F | / | / | -6 | / | / | / | / | /
CC1Cc2ccccc2N1C(=O)COc1c(F)c(F)c(F)c(F)c1F (stereo not drawn) | / | / | -6 | / | / | / | / | /
CCN(CC(=O)Nc1ccc2c(c1)OCCO2)S(=O)(=O)c1cccs1 | 0 | 39* | 9 | -3 | -1 | -8 | 75* | 71*
CN1CCN(C(=O)c2cccc(-c3cnc4cnc(-c5ccccc5Oc5ccccc5)cn34)c2)CC1 | 5 | 36* | / | / | / | / | 113* | 102*
Cc1nc(Cn2c3ccc(NC(=S)NC4CCCCC4)cc3c(=O)n2C)cs1 | 12 | 28* | / | / | / | / | 73* | 49*
CCc1cc2c(=O)c(-c3ccc4c(c3)OCCO4)coc2c(CN2CCCCC2C)c1O (stereo not drawn) | 14 | 45* | -5 | -1 | 4 | 2 | 70* | 70*
Cc1ccccc1N1C(N)=NC(N)=NC1(C)C | 7 | 76* | -14 | 10 | 2 | -3 | + | +
CCCCNc1c(-c2cccc(-c3ccc(OC)cc3)c2)nc2cc(C)ccn12 | 10 | 29* | 53* | 1 | -2 | 98 | 66* | 58*
SMILES | GDH-TPI counter-1 | Mtb FBA inh | PriA SSB inh | Rv3671c protease | Mtb UGM inh | Mtb betalactam | Mtb FBA inh conf | GDH-TPI counter-2
CN(C)c1ccc(/C=C(\C#N)C(=O)NCc2ccco2)cc1 | / | / | / | -7 | / | 4 | / | /
O=C(NCCn1ccnc1C1CC1)Nc1cccs1 | / | / | 6 | / | / | / | / | /
CCN(CC)c1ccc(-c2nn3c(-c4ccccc4OC)nnc3s2)cc1 | 24 | 31* | -18 | 5 | 1 | 96 | 52* | 31*
O=C(Oc1ccccc1)Oc1ccc2ccc(=O)oc2c1 | / | / | -2 | / | / | / | / | /
O=C(NN=Cc1cc(Br)cs1)C1COc2ccccc2O1 (stereo not drawn) | / | / | -14 | / | / | / | / | /
O=C(CSc1cn[nH]n1)Nc1ccc(O)c(C(=O)O)c1 | -7 | 31* | -7 | 2 | 4 | -7 | 2 | 2
O=C(OCC(=O)N1CCN(c2ccccc2)CC1)c1ccccc1NCCO | 19 | 100* | -5 | 7 | 1 | 3 | + | +
CC(C)Cn1cnc(-c2ccccc2)cc1=O | / | / | -9 | / | / | / | / | /
C/C(=N\O)c1ccc2c3ccccc3n(C)c2c1 | 5 | 44* | / | -6 | 0 | 33 | + | 169*
Cc1noc(C)c1CCC(=O)N1CCC(Oc2cccnc2)CC1 | / | / | -3 | / | / | / | / | /
O=C(c1ccc2ccccc2c1)N1CCC(c2nc3ccccc3[nH]2)CC1 | / | / | -13 | / | / | / | / | /
Cc1c2ccccc2nc2ccccc12 | 17 | 64* | -5 | -12 | -2 | 5 | 199* | 123*
Cc1ccccc1N(C(=O)c1snc(C(N)=O)c1N)C(C(=O)NC1CCCCC1)c1ccc(O)cc1 (stereo not drawn) | 8 | 35* | 2 | -20 | -3 | 6 | 6 | 0
CCO/C=C1\C(=O)N(CC)c2ccccc21 | 0 | -1 | -2 | -6 | 3 | -1 | / | /
CCCCCCSc1cc(-c2nc3cnccn3c2NCc2ccccc2)ccc1OC | 16 | 18 | -11 | 5 | 2 | 59 | / | /
CCc1c(C)c2ccc(OCC(=O)N(C)C)c(C)c2oc1=O | 3 | 76* | -17 | 6 | 0 | -11 | + | +
O=C(NCCc1ccccc1)C1Cc2c(-c3ccc4c(c3)OCO4)ccnc2O1 (stereo not drawn) | -4 | 47* | / | / | / | / | 29* | 36*
O=S(=O)(O)c1cccc2cccc(Nc3ccccc3)c12 | 31* | 95* | -5 | -1 | -1 | -9 | + | +
Nc1c(C(=O)NCc2ccco2)c2nc3ccccc3nc2n1CCc1ccccc1 | 8 | 72* | -27 | / | / | / | 87* | 72*
O=C(O)C(=O)/C(=C\c1cccc(Cl)c1)c1ccc2ccccc2n1 | 13 | 79* | -35 | -16 | 2 | 20 | + | +
